# KDM4E inh = qHTS Assay for Inhibitors of Human Jumonji Domain Containing 2E (JMJD2E); JMJD2E catalytic domain, FDH-coupled NADH fluorescence (FDH is formaldehyde dehydrogenase); Potency, µM (series often up to 57.1 µM), for the others: at the highest dose activity change, negative = inhibition, most hits filed as inhibitors; 230,000 tested, 1.6% active; active = well fitted inhibition curve with a large enough effect, not every such curve was filed as active; inconclusive = small, poorly fitted or top-dose-only effect, or another doubt; inactive = no such curve, though single readings can be large or run the other way;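 also: potency is read from the fitted curve at half-maximal effect; 0% = wells with enzyme and -100% = buffer wells without enzyme; nearly all actives have a fitted effect of over 50% in size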
# ALDH1A1 inh = qHTS Assay for Inhibitors of Aldehyde Dehydrogenase 1 (ALDH1A1). AID 1030, 2008. 220,000 tested, 7.3% active. Potency, µM (top dose mostly 75.3 µM), for inactives: top-dose activity, negative = inhibition, hits mostly inhibitors. Purified ALDH1A1, NADH fluorescence, propionaldehyde substrate; active = well fitted inhibition curve with a large enough effect, not every such curve was filed as active; inconclusive = small, poorly fitted or top-dose-only effect, or another doubt; inactive = no such curve, though single readings can be large or run the other way;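 also: potency is read from the fitted curve at half-maximal effect; plate controls were no enzyme wells and a reference inhibitor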
# Target sequence (P00352 whole entry, looked up): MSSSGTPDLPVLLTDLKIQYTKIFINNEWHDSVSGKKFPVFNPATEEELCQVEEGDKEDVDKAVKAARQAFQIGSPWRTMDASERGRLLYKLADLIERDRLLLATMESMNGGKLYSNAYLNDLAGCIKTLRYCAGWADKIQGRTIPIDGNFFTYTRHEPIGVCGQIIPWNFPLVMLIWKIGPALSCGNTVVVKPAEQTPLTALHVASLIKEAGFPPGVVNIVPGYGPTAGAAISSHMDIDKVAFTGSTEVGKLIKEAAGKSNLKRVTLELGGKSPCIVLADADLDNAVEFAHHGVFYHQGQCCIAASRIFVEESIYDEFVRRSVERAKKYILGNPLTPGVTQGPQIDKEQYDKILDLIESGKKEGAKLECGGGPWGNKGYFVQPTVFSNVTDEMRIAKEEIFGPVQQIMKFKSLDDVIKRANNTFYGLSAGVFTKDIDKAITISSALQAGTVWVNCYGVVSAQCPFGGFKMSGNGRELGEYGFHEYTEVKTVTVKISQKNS
# G9a block = qHTS Assay for Inhibitors of Histone Lysine Methyltransferase G9a; G9a H3K9 monomethylation, AlphaScreen, 2 h; Histone-lysine N-methyltransferase EHMT2 (Homo sapiens), Q96KQ7; 350,000 tested, 8.8% active; Potency, µM (series often up to 102 µM), for the others: at the highest dose activity, negative = inhibition, hits mostly inhibitors; also: potency is read from the fitted curve at half-maximal effect; % is scaled to controls: 0 for no effect and ±100 for the full control effect; nearly all actives have a fitted effect of over 75% in size
#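 AlphaScreen read-out: biotin-H3K9 peptide (500 nM) methylation by 20 nM enzyme with 20 uM SAM, 2 h at room temperature after 15 min compound preincubation; anti-monomethyl H3K9 antibody plus donor/acceptor beads, 10 min dark.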
# Sfp PPTase inh = qHTS Assay for Inhibitors of Bacillus subtilis Sfp phosphopantetheinyl transferase (PPTase); Potency, µM, for the others: largest response in the series, negative = inhibition, usual class: inhibitors; Biochemical Sfp PPTase activity, qHTS; 310,000 tested, 3.5% active; 4'-phosphopantetheinyl transferase ffp (Bacillus subtilis), Q9F4F7;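 also: the enzyme is Sfp with the accession as filed and its product quenches rhodamine fluorescence; potency is read from the fitted curve at half-maximal effect; 0% = enzyme reaction without inhibitor and -100% = no enzyme wells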
#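 Compounds were incubated with enzyme (final 15 nM) for 15 min at room temperature before substrate addition started the reaction. Fluorescence at 525 nm excitation, 598 nm emission was recorded immediately and after 30 minutes.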
# Lamin A splicing = qHTS Assay for Modulators of Lamin A Splicing | 200,000 tested, 0.01% active | Potency, µM (top dose mostly 46.1 µM), for the others: top-dose ratio change, negative = inhibition, usual class: inhibitors | AID 1487, 2009 | HeLa LMNA splicing GFP/RFP minigene ratio, 48 h; active = well fitted inhibition curve with a large enough effect in the signal ratio, with a control signal flat, not every such curve was filed as active; inconclusive = small, poorly fitted or top-dose-only effect, or effect the other way, or a change in a side signal; the % refers to the signal ratio; also: potency is read from the fitted curve at half-maximal effect; % is scaled to controls: 0 for no effect and ±100 for the full control effect
#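 Read-out is the ratio of GFP to DsRed2 object intensity, acquired by 488 nm laser-scanning cytometry on HeLa lamin A-EGFP minigene reporter cells. Compound incubation 48 hrs at 37 °C in Opti-MEM with 2% FBS; DMSO 0.5% final.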
# miR-21 act = qHTS Assay for Modulators of miRNAs and/orActivators of miR-21; HeLa miR-21 FLuc reporter, luciferase, 48 h; Potency, µM (highest dose often 38.3 µM), for inactives: top-dose activity change, positive = activation, actives largely listed as activators; 340,000 tested, under 10 active;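 also: % of control where 0% means no effect; miR-21 action dims this reporter so a rising signal means less miR-21 action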
#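 Using DMEM plus 10% FBS, HeLa miR-21-FLuc cells are incubated with test compounds (final up to about 40uM) for 48 hours; firefly luciferase signal is then imaged following reagent-mediated lysis.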
# * marks the source's active call; other numbers are inactive results; ? = inconclusive; / = no result shown; [ ] = remark or other dose. Sampled rows, rich in hits. Any-hit rate of the full collection: about 13%. Unless noted, calls follow the shape of the dose curve; as a rule, active = well fitted curve in the direction sought with a large enough effect; inconclusive = small, poorly fitted or top-dose-only effect, or another doubt; inactive = no such curve, though single readings can be large; an effect the other way counts as inactive or inconclusive.
SMILES,KDM4E inh,ALDH1A1 inh,G9a block,Sfp PPTase inh,Lamin A splicing,miR-21 act
O=C(CSCC(=O)N1CCOCC1)Nc1ccccc1,8%,?,45µM*,3%,-4%,2%
CN(C)C1=NCCN1CCC1CCCC1,/,/,-22%,13%,/,1%
COc1cccc(CNn2cnnc2)c1O,5%,13µM*,-39%,-8%,/,1%
CC1CC(C)CN(c2oc(-c3ccco3)nc2C#N)C1 (stereo not drawn),-1%,?,?,-6%,-5%,-9%
Cc1cc(NC(=O)CCN2CCCCC2)ccc1Br,/,/,3%[59 µM],11%,/,-11%
Clc1ccc(CSc2nnc(-c3cccnc3)n2Cc2ccco2)c(Cl)c1,?,4.5µM*,35µM*,35µM*,?,-7%
O=C1OC2(CCCCC2)OC(=O)C1=CNc1nccs1,-2%,?,50µM*,0%,3%,-3%
O=C(CNC(=O)c1sc2ccccc2c1Cl)NC1CC1,/,/,-15%,12%,/,-26%
CCOC(=O)c1[nH]cnc1C(=O)Nc1ccncc1,-4%,6%,?,-6%,4%,0%
O=C1NC(=O)/C(=C\c2ccc(O)cc2O)S1,16µM*,-15%,18µM*,?,-17%[46 µM],-55%
CCOC(=O)C1=C(c2ccccc2)NC(=O)NC1c1ccc(N(C)C)cc1 (stereo not drawn),0%,14µM*,?,-24%,?,-8%
COc1cc(C2c3c(oc4ccccc4c3=O)C(=O)N2Cc2ccncc2)ccc1O (stereo not drawn),-12%,25µM*,8%[59 µM],-7%,15%,-1%
O=S(=O)(c1ccc(-c2csc(=Nc3ccccc3)n2CCCN2CCOCC2)cc1)N1CCOCC1,1%,-5%,38%[0.501 µM],6%,1%[0.0737 µM],0%
COc1ccc(C2C=C(c3ccc(F)cc3)Nc3nc(-c4ccc(Cl)cc4)nn32)cc1 (stereo not drawn),/,/,-13%[59 µM],/,/,-10%
O=C(CNCc1ccccc1Cl)Nc1ccccc1N1CCCCC1,?,?,10µM*,-12%,4%[46 µM],1%
O=c1c2ccccc2cnn1Cc1n[nH]c(=S)n1-c1ccc(F)c(Cl)c1,-12%,?,3.2µM*,6%,/,-1%
Cc1cc(C)c(NC(=O)CSc2n[nH]c(-c3ccccc3Cl)n2)c(C)c1,/,/,-4%[59 µM],/,?,3%
CC(C)COc1ccc(CNC(=S)NCc2ccccc2)cc1,-4%,1%,50%[12.7 µM],12%,8%,-2%
CCOC(=O)c1nc(Nc2ccc(C(=O)O)cc2)c2ccccc2n1,-9%,-5%,40µM*,8%,9%,-6%
C(=N/Nc1nc(-c2ccccc2)cc(-c2ccccc2)n1)/c1cccnc1,0%,?,-1%[59 µM],13%,?,4%
CCC(=O)/C=C1/Sc2ccc(OC)cc2N1CCO,-14%,-5%,1%,-2%,?,6%
CN(C(=O)c1nn(C)c2c1CS(=O)(=O)c1ccccc1-2)c1cccc(Cl)c1,/,/,-30%[59 µM],11%,3%[46 µM],-1%
O=C(CSc1nc2ccccc2s1)Nc1cc(C(=O)O)cc(C(=O)O)c1,-9%,0%,25µM*,56µM*,/,0%
CC(C)C1C(c2ccccc2)N(C)C(c2ccccc2)CC1(O)c1ccccc1 (stereo not drawn),-7%,0%,31%[12.7 µM],21%,-27%,-3%
COc1ccc(NC(=O)CCCN2C(=O)C3C4C=CC(C4)C3C2=O)c(OC)c1 (stereo not drawn),-2%,13µM*,-50%[59 µM],8%,-2%,-3%
N#C[C@H](Cc1ccc(O)cc1)c1ccc(O)cc1,1%,?,/,20%,/,/
